Screening data from PubChem BioAssay.
NPR1 activator: GC-A (human) enzyme activation | P16066 | HEK293 GC-A cells, cGMP TR-FRET, EC30 ANP; 0% at EC30 ANP, 100% saturating ANP | activation, % at 10 µM | 0.14% of 370,000 active | AID 1671463; in the data active means activation above about 40%
ADAM17 inh: inhibitors of human ADAM17. P78536. inhibition, % at 6.95 µM. 0.83% of 370,000 active. recombinant ADAM17, EDANS/DABCYL FRET peptide cleavage;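 active means inhibition above the mean of compounds lying between control limits plus 3 SD, set per campaign, cut at about 8.5% in these data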;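 further: 0% = DMSO-only wells as the low control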
ADAM10 inh: inhibitors of human ADAM10 | O14672 | recombinant ADAM10, EDANS/DABCYL FRET peptide cleavage, 3 h | 0.62% of 370,000 active | inhibition, % at 7 µM;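 active means inhibition above a per-campaign cutoff equal to the mean of compounds falling between control-based bounds plus 3 SD, cut at about 20% in these data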;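 further: 0% = DMSO wells while the 100% control is not disclosed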
FAS TE block: FAS thioesterase (human) inhibition | inhibition, % at 15 µM | 0.67% of 360,000 active | recombinant FAS-TE, OMFH fluorogenic substrate, fluorescence endpoint | P49327;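 active means compounds whose normalised, plate-corrected inhibition of enzyme fluorescence in the single-dose primary screen is 50% or more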;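 further: 0% = DMSO with enzyme and 100% = substrate without enzyme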
GC-B act: GC-B (human) receptor activation; HEK293-GC-B cells, CNP EC30, cGMP TR-FRET; 0% at EC30 CNP, 100% saturating CNP; activation, % at 10 µM; AID 1920062; 0.11% of 370,000 active;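 active means activation at 10 µM reaching about 35% in either raw or pattern-adjusted values, limit read from the data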
FAS-TE inh conf: FAS thioesterase (human) inhibition, confirmation. shares compounds with FAS TE block. recombinant FAS-TE, OMFH fluorogenic substrate, fluorescence. inhibition, % at 15 µM. 45% of 2,300 active. AID 624325;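 active means compounds inhibiting the enzyme by at least 50% at 15 µM in any one of the replicates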;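 further: 0% = enzyme with DMSO only and 100% = wells lacking enzyme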
The depositor's hits bear a star; · = not tested or not shown. Sampled rows, rich in hits. Any-hit rate of the full collection: about 2%.

SMILES | NPR1 activator | ADAM17 inh | ADAM10 inh | FAS TE block | GC-B act | FAS-TE inh conf
C[C@@]12C(=O)Nc3ccc(Cl)cc3C(=O)N1[C@H]1c3cc(Br)ccc3OC[C@@H]1[C@@H]2c1ccccc1 | -2.2 | 5.5 | 9.9 | 90.6* | 0.3 | 32.6
C=CCOc1ccc(Br)cc1/C=N/O | 1.5 | -1.8 | -5.9 | -0.2 | -3.4 | ·
CCN(CC)C(=O)CC[C@H]1CC[C@]2(CCCN(c3ccccc3)C2)O1 | 4.7 | -5.7 | -27.3 | · | 1.2 | ·
CCOc1ccccc1NC(=O)CSC1=C(C#N)C(c2ccco2)C(C(=O)Nc2nc3ccccc3s2)=C(C)N1 (centres undefined) | -5.9 | -3.2 | -5.6 | 81.3* | -5.1 | 18.8
COc1ccc(NC(=O)c2ccc3ccccc3n2)cc1S(=O)(=O)Nc1ccccc1Cl | -0.2 | 2.8 | 4.1 | 64.3* | 6.2 | 13.0
O=C(NCCc1cccc(Cl)c1)c1ccc(Cl)c([N+](=O)[O-])c1 | 26.1 | 0.5 | 17.8 | 71.9* | 18.0 | 50.3*
CSCC[C@H](NC(=O)c1cc([N+](=O)[O-])ccc1Cl)c1nc2ccccc2[nH]1 | -9.3 | -0.3 | 4.9 | 62.7* | -1.7 | 41.1
COc1ccc([N+](=O)[O-])cc1NC(=O)c1ccc(CN(c2ccc(C)c(C)c2)S(C)(=O)=O)cc1 | 1.1 | 6.0 | 16.2 | 67.6* | -0.8 | 33.9
Cc1ccc(OCCNC(=O)CNC(=O)c2ccc(Cl)c([N+](=O)[O-])c2)cc1 | -0.3 | 0.1 | 1.5 | 62.2* | 0.9 | 53.6*
COc1ccc([C@H]2CC(=O)C=C(c3ccc(C)c([N+](=O)[O-])c3)C2)cc1 | 2.4 | 1.0 | 1.6 | 76.4* | -2.3 | 80.7*
O=C(Nc1c(C(=O)N2CCOCC2)cnn1-c1ccccc1)c1ccc([N+](=O)[O-])cc1 | 2.4 | 1.6 | -0.7 | 52.3* | -2.4 | 56.0*
S=C(Nc1ccccc1Br)OCCN1CCCC12CCC(c1ccccc1)CC2 (centres undefined) | -4.2 | -2.9 | 1.4 | · | -4.7 | ·
O=C(Nc1ccc2ccccc2c1)c1cn(-c2ccccc2)nc1-c1cccs1 | -2.5 | -1.2 | -1.5 | 29.9 | -0.8 | ·
CCOC(=O)N1CCN(C(=O)C[C@H]2C[C@@]3(C(=O)OC)C(=C[C@H](C(C)C)O[C@@H]3C3CC3)N(Cc3ccc4c(c3)OCO4)C2=O)CC1 | -1.6 | 1.8 | 2.5 | · | -1.4 | ·
COc1ccccc1C(=O)Oc1ccccc1C(=O)Nc1ccccc1 | -0.6 | -3.0 | 3.6 | -4.2 | -3.6 | ·
CCOC(=O)[C@]12CCCC=C1N(CCCOC)C(=O)[C@@H]2CC(=O)NCc1ccc(OC)c(OC)c1 | 2.7 | -2.8 | -14.7 | · | 0.7 | ·
COc1ccccc1CCn1cnc(-c2ccccc2OC)c1CC(C)C | -12.6 | 3.9 | 6.1 | · | -17.7 | ·
O=C(NCCc1c[nH]c2ccccc12)OCc1cn(Cc2ccccc2F)nn1 | 2.9 | -6.1 | -12.5 | · | 2.9 | ·
O=S(=O)(Nc1cccc(-c2ccc(N3CCCCCC3)nn2)c1)c1cccc(F)c1 | 3.0 | 3.8 | 16.8 | 61.0* | 9.0 | 0.8
O=S1(=O)C=CCN1Cc1cn(Cc2cccc(C(F)(F)F)c2)nn1 | 1.4 | -0.8 | 2.0 | · | 1.2 | ·
C[C@H]1[C@H](NC(=O)c2ccc(C(C)(C)C)cc2)CC[C@@]23CCCN2C(=O)CCC[C@@H]13 | -2.6 | -1.3 | -2.1 | · | 1.8 | ·
COC(=O)[C@]12C[C@H](CC(=O)NCCCCc3ccccc3)C(=O)N(CCC3=CCCCC3)C1=C[C@H](C(C)C)O[C@@H]2C1CC1 | 2.6 | 2.9 | 8.8 | · | -6.8 | ·
O=C(O)CC(NC(=O)CCC1CCCCC1)c1cc([N+](=O)[O-])ccc1Cl (centres undefined) | -5.3 | 0.5 | 6.5 | 60.3* | 2.7 | 67.3*
O=C(Nc1cccc(Cl)c1)C1=Cc2cc(Cl)ccc2OC1 | 4.3 | 3.6 | 12.1 | 23.7 | -4.2 | ·
COC(=O)[C@H](C(C)C)N(Cc1cn(Cc2ccccc2)nn1)S(=O)(=O)c1ccccc1Br | -0.6 | 1.4 | 5.3 | · | -4.2 | ·
SMILES | NPR1 activator | ADAM17 inh | ADAM10 inh | FAS TE block | GC-B act | FAS-TE inh conf
CC(NC(=O)c1cc([N+](=O)[O-])cc([N+](=O)[O-])c1)c1ccc(-n2ccnc2)cc1 (centres undefined) | -1.4 | 0.4 | -4.3 | 58.8* | -3.6 | 71.8*
CCCCCCCCCCCCN1[C@@H](CC(=O)O)c2cc(F)ccc2S1(=O)=O | 4.1 | 0.3 | 7.7 | 59.3* | 1.1 | 75.0*
O=C(NCC1COCCO1)C1CCN(S(=O)(=O)c2cccs2)CC1 (centres undefined) | 2.4 | 0.0 | -0.7 | · | 8.8 | ·
CC(C)COc1ccc(C(=O)N/C(=C\c2cccc([N+](=O)[O-])c2)C(=O)O)cc1 | -0.2 | -0.8 | 5.6 | 62.2* | 5.0 | 76.7*
CC(C)c1ccccc1-n1c(SCC(=O)N2CCc3ccccc3C2)nc2ccccc2c1=O | -0.9 | 3.7 | 14.4 | 60.3* | -1.8 | 23.1
COc1cccc(NC(=S)N2CCc3cc(OC)c(OC)cc3C2COc2ccc3c(C)cc(=O)oc3c2)c1 (centres undefined) | 2.0 | -82.1 | -258.3 | 58.2* | -1.6 | 7.3
Cc1cccc(C)c1NC(=S)N=Nc1c(O)n(C)c2ccc(S(=O)(=O)N3CCOCC3)cc12 | -0.7 | -3.2 | -3.2 | 76.4* | 3.0 | 31.4
O=C(NCc1cccnc1)c1cc([N+](=O)[O-])ccc1N1CCOCC1 | 6.5 | -3.4 | -4.0 | -1.1 | 2.0 | ·
CN(c1ccccc1)S(=O)(=O)c1ccc(NC(=O)c2nc(S(C)(=O)=O)ncc2Cl)cc1 | 48.7* | -8.1 | 0.4 | 58.4* | 38.1* | 68.2*
C[C@@]12C(=O)Nc3ccc(Br)cc3C(=O)N1[C@H]1c3cc(Br)ccc3OC[C@@H]1[C@@H]2c1ccccc1 | -4.6 | 5.2 | 10.4 | 63.8* | 1.1 | 23.0
Cc1onc(-c2ccccc2)c1C(=O)n1nnc2ccccc21 | 14.9 | -3.7 | 5.9 | 52.3* | 4.5 | 51.3*
CCC1Nc2ncnc(N3CCc4ccccc4C3)c2N(Cc2ccc(Cl)cc2)C1=O (centres undefined) | -9.1 | -1.2 | -5.0 | 17.4 | -10.4 | ·
COc1cccc(CO[C@H]2C=C[C@@H](c3ccccc3)O[C@@H]2COC(C)=O)c1 | 2.3 | -2.1 | -6.6 | · | 0.8 | ·
COc1ccc(/C=C(\NC(=O)c2ccc([N+](=O)[O-])cc2)C(=O)NCCCn2ccnc2)cc1 | 3.4 | 0.4 | 3.2 | 74.5* | 5.2 | 81.2*
CCN(CC)C(=O)C1CCCN(c2ccc([N+](=O)[O-])cc2/C=N/NC(=O)c2cccc(Br)c2)C1 (centres undefined) | -9.8 | 3.1 | 4.2 | 86.3* | -6.2 | 17.0
COc1ccc2c(c1)N=CN1CCc3c([nH]c4ccccc34)C3=NCC[C@@]321 | -38.5 | -5.2 | -13.5 | · | -32.1 | ·
O=C(c1cccs1)n1ccc2ccc(-c3ccc4ccn(Cc5ccccc5)c4c3)cc21 | 1.5 | -10.9 | -30.3 | · | -4.3 | ·
